In the library only some 13% were active in any assay of this set; here they are far more common.
Lassa entry inh: inhibitors of Lassa virus binding or cell entry. 1.2% of 300,000 active. Lassa virus pseudotype entry inhibition, cell reporter. AID 540256. Potency, µM (top dose mostly 37.9 µM), inactives show at the highest dose activity change, negative = inhibition, actives largely listed as inhibitors; calls by dose curve; tested in HEK293 cells; also: potency is read from the fitted curve at half-maximal effect; % is scaled to controls: 0 for no effect and ±100 for the full control effect; nearly all actives have a fitted effect of over 50% in size
Cycloheximide cs: counter-screen hit for Shiga toxin inhibitors, cycloheximide. cell reporter, cycloheximide protein synthesis inhibition counterscreen. max response, %. 12% of 300,000 active. AID 2314; in the data active = max response mostly above about 13%, no sharp cut-off; inactive = mostly below about 14%; also: read at 38.3 µM for the half of the compounds with a filed dose; 0% is about no effect
HCV inhibitor: blocks hepatitis C virus; Potency, µM (doses to about 41.8 µM), without a hit: at the top dose activity change, negative = inhibition, hits mostly inhibitors; AID 651820; 3.4% of 340,000 active; Huh7.5.1 HCVcc-Cre infection, luciferase reporter, 44 h; active = well fitted inhibition curve with a large enough effect; inconclusive = small, poorly fitted or top-dose-only effect, or another doubt; inactive = no such curve, though single readings can be large or run the other way; also: potency is read from the fitted curve at half-maximal effect; % is scaled to controls: 0 for no effect and ±100 for the full control effect
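Whole-lifecycle infectious HCVcc-Cre system; cells 1,000/well, compound then virus (~0.5 moi) added 4 h after plating, 44 h culture. Luciferase read 15 sec following 15 min substrate incubation, room temp.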
FMDV antiviral: blocks foot and mouth disease virus. FMDV antiviral cell-based qHTS. 1.2% of 410,000 active. Potency, µM (doses to about 57.9 µM), for inactives: at the highest dose activity change, negative = inhibition, actives largely listed as inhibitors. AID 1159524; calls by dose curve; tested in HEK293T cells; also: read-out not given here; potency is read from the fitted curve at half-maximal effect; % is scaled to controls: 0 for no effect and ±100 for the full control effect; nearly all actives have a fitted effect of over 45% in size
Marburg entry inh: blocks Marburg virus binding to or entry into cells. Marburg virus pseudotyped entry inhibition, cell reporter. Potency, µM (top dose mostly 37.8 µM), for inactives: at the top dose activity change, negative = inhibition, most hits filed as inhibitors. 1.8% of 300,000 active; calls by dose curve; tested in HEK293 cells; also: potency is read from the fitted curve at half-maximal effect; % is scaled to controls: 0 for no effect and ±100 for the full control effect
Shiga toxin inh: blocks Shiga toxin action in Vero cells; Vero cells, Shiga toxin protein synthesis inhibition reporter; inhibition, % at 38.7 µM; 9.2% of 290,000 active; AID 2315; in the data active = inhibition mostly above about 28%, no sharp cut-off; inactive = mostly below about 43%; also: 0% is about no effect
Active calls of the source: *; [ ] = dose if it differs, or a comment.

Results for O=C(CCCl)N1c2ccccc2C=Cc2ccccc21 ?
HCV inhibitor: inconclusive; FMDV antiviral: -4.7%

Results for CCOc1ccccc1N1CCN(C(=O)NC2CCCCC2)CC1 ?
Lassa entry inh: 13.8%[46.1 µM]; Cycloheximide cs: 2.3; HCV inhibitor: 12.0%; FMDV antiviral: 15.1%; Marburg entry inh: inconclusive; Shiga toxin inh: 3.2

How did O=C(Nc1nc2ccccc2s1)c1ccc(F)cc1 do in these assays?
Cycloheximide cs: 31.7*; HCV inhibitor: inconclusive; FMDV antiviral: 5.7%; Shiga toxin inh: 81.6*

How did Fc1ccc(-c2csc(-c3cccnc3)n2)cc1F do in these assays?
Cycloheximide cs: 22.5; HCV inhibitor: inconclusive; FMDV antiviral: 19.4%; Shiga toxin inh: 60.9*

What do the screens show for `Cc1ccc(-n2nnnc2SCC(=O)c2c(N)n(CC(C)C)c(=O)n(C)c2=O)cc1`?
Lassa entry inh: -22.4%; Cycloheximide cs: -1.7; HCV inhibitor: -3.6%; FMDV antiviral: 14.1%; Marburg entry inh: -0.8%; Shiga toxin inh: -1.1

How did COc1cccc(C(N)=O)c1 do in these assays?
HCV inhibitor: 3.7%; FMDV antiviral: -11.6%

Results for Cc1cc2c(c(/C=C/C(=O)c3ccccc3)c1)OC1(C=C2)Oc2ccccc2C(=O)N1C (stereo unspecified) ?
Lassa entry inh: inconclusive; Cycloheximide cs: 9.2; HCV inhibitor: 12.6µM*; FMDV antiviral: 25.1µM*; Marburg entry inh: inconclusive; Shiga toxin inh: -5.0

Results for O=C(N/N=C/c1ccc(-c2ccccc2[N+](=O)[O-])o1)c1cncc(Br)c1 ?
Lassa entry inh: -0.5%; Cycloheximide cs: 0.6; HCV inhibitor: -16.1%; FMDV antiviral: -20.6%; Marburg entry inh: 4.0%; Shiga toxin inh: -1.8

What do the screens show for `C[C@H](O)[C@@H]1C(=O)N2CCc3ccc(-c4ccccc4)cc3[C@@H]2C[C@@H]1N(C)C(=O)Nc1cc(Cl)cc(Cl)c1`?
HCV inhibitor: 11.2µM*; FMDV antiviral: -25.0%

How did O=C(NCCc1nc2ccccc2n1Cc1ccccc1)c1ccco1 do in these assays?
Lassa entry inh: 0.6%[46.1 µM]; FMDV antiviral: 0.0%; Marburg entry inh: -14.3%[46.1 µM]

How did CN(C)c1ccc(/C=C/c2cc[n+](C)c3ccccc23)cc1 do in these assays?
Lassa entry inh: inconclusive; Cycloheximide cs: 26.7*; HCV inhibitor: 11.2µM*; FMDV antiviral: 8.91µM*; Marburg entry inh: 7.94µM*; Shiga toxin inh: 25.0

How did COc1ccc(N2CC(C(=O)Nc3nnc(SCC(=O)c4ccccc4)s3)CC2=O)cc1 (stereo unspecified) do in these assays?
Lassa entry inh: 2.2%; Cycloheximide cs: -1.3; HCV inhibitor: 6.9%; FMDV antiviral: 0.0%; Marburg entry inh: 3.1%; Shiga toxin inh: -4.6

How did CC(=O)Nc1ccc(SCC(=O)c2cc(C)n(CC(F)(F)F)c2C)cc1 do in these assays?
Lassa entry inh: -5.7%; Cycloheximide cs: 34.7*; HCV inhibitor: 22.0%; FMDV antiviral: 18.7%; Marburg entry inh: inconclusive; Shiga toxin inh: 71.1*

What do the screens show for `COc1cccc2sc(N)nc12`?
HCV inhibitor: -3.7%; FMDV antiviral: -5.3%

How did O=C(Cc1c(O)c2ccccc2[nH]c1=O)OC1CCCCC1 do in these assays?
Lassa entry inh: 5.8%; Cycloheximide cs: -2.6; HCV inhibitor: 0.0%; FMDV antiviral: 13.5%; Marburg entry inh: -9.8%; Shiga toxin inh: 2.6

How did COC(=O)Nc1ccc(OCc2ccccc2)cc1 do in these assays?
Lassa entry inh: inconclusive; Cycloheximide cs: 60.3*; HCV inhibitor: -6.1%; FMDV antiviral: 59.8%; Marburg entry inh: inconclusive; Shiga toxin inh: 72.1*

How did CC(=O)c1cnn(-c2ccccc2)c1C do in these assays?
Lassa entry inh: -5.5%; Cycloheximide cs: 4.6; HCV inhibitor: 8.0%; FMDV antiviral: 11.5%; Marburg entry inh: inconclusive; Shiga toxin inh: 6.9

What do the screens show for `O=C(O)C1C2CCC(C2)C1C(=O)Nc1nc2ccccc2s1` (stereo unspecified)?
Lassa entry inh: -2.7%; Cycloheximide cs: 8.0; HCV inhibitor: 5.2%; FMDV antiviral: 29.1%; Marburg entry inh: 23.1%; Shiga toxin inh: 14.0

What do the screens show for `OCCCNC(=S)Nc1ccc(Br)cc1Cl`?
Lassa entry inh: 25.8%; Cycloheximide cs: 20.9*; HCV inhibitor: 21.2%; FMDV antiviral: 57.6%; Marburg entry inh: -2.3%; Shiga toxin inh: 33.9*

How did O=C(N/N=C/c1ccc[nH]1)c1ccc2c(c1)OCO2 do in these assays?
Lassa entry inh: -9.0%; Cycloheximide cs: 36.9*; HCV inhibitor: 12.6µM*; FMDV antiviral: 34.2%; Marburg entry inh: 0.2%[46.1 µM]; Shiga toxin inh: 109.2*

Results for O=C(COC(=O)c1ccc(S(=O)(=O)N2CCCC2)cc1)NCCc1ccc(F)cc1 ?
HCV inhibitor: 7.4%; FMDV antiviral: -8.2%

What do the screens show for `O=C(N/N=C/c1cccnc1)c1cccc(N2CCCC2=O)c1`?
Lassa entry inh: 14.5%[46.1 µM]; Cycloheximide cs: 27.0*; HCV inhibitor: 0.9%; FMDV antiviral: 17.5%; Marburg entry inh: -6.7%[46.1 µM]; Shiga toxin inh: 35.3

Results for CCOc1ccc(NC(=O)c2ccc(CC)s2)c([N+](=O)[O-])c1 ?
Lassa entry inh: 22.8%; Cycloheximide cs: 23.3*; HCV inhibitor: inconclusive; FMDV antiviral: 49.4%; Marburg entry inh: inconclusive; Shiga toxin inh: 34.0*

What do the screens show for `O=C(O)c1ccc(N/N=C/c2cccc(C(F)(F)F)c2)cc1`?
Cycloheximide cs: 55.3*; HCV inhibitor: 3.6%; FMDV antiviral: 38.9%; Shiga toxin inh: 84.5*

What do the screens show for `CCOc1ccc(-c2nc(C#N)c(NCC3CCCO3)o2)cc1` (stereo unspecified)?
Lassa entry inh: -19.4%; Cycloheximide cs: 12.8; HCV inhibitor: -7.1%; FMDV antiviral: 23.3%; Marburg entry inh: -12.7%; Shiga toxin inh: 28.0

How did c1ccc(CSc2nnc3c(n2)OC(c2ccco2)Nc2ccccc2-3)cc1 (stereo unspecified) do in these assays?
Lassa entry inh: inconclusive; Cycloheximide cs: 26.0*; HCV inhibitor: -18.2%; FMDV antiviral: -4.3%; Marburg entry inh: -12.8%[46.1 µM]; Shiga toxin inh: 86.3*

Results for CC(/C=C1\SC(=O)N(CC(=O)Nc2cccc(O)c2)C1=O)=C\c1ccccc1 ?
Lassa entry inh: inconclusive; Cycloheximide cs: 11.3; HCV inhibitor: inconclusive; FMDV antiviral: -12.6%; Marburg entry inh: 11.7%; Shiga toxin inh: 11.4

How did O=C(Cn1ncc(Cl)c(Cl)c1=O)c1ccc(Cl)cc1 do in these assays?
Lassa entry inh: inconclusive; Cycloheximide cs: 21.2*; HCV inhibitor: 2.82µM*; FMDV antiviral: 35.5µM*; Marburg entry inh: 2.91µM*; Shiga toxin inh: 32.4*

Results for O=C(NC1CCCCC1)Sc1ccc(Cl)cc1 ?
Lassa entry inh: 0.5%; Cycloheximide cs: 14.8; HCV inhibitor: -24.8%; FMDV antiviral: 31.6µM*; Marburg entry inh: 18.7%[46.1 µM]; Shiga toxin inh: 63.1

What do the screens show for `O=c1c2ccc(Cl)cc2nc(-c2cccc(C(F)(F)F)c2)n1O`?
Lassa entry inh: 2.51µM*; Cycloheximide cs: 7.9; HCV inhibitor: inconclusive; FMDV antiviral: inconclusive; Marburg entry inh: inconclusive; Shiga toxin inh: -2.9

What do the screens show for `COc1ccc(NC(=O)c2cnn(-c3ccccc3)c2C)c(OC)c1`?
Lassa entry inh: 0.0%[46.1 µM]; Cycloheximide cs: 4.6; HCV inhibitor: -9.2%; FMDV antiviral: 0.1%; Marburg entry inh: inconclusive; Shiga toxin inh: 4.4
